The list is not random: actives were taken first. Their share in the collection is about 3.5%.
MITF inh: MITF inhibitors, primary screen, biochemical, AlphaScreen, human; AID 1259374, 2018; 650,000 compounds, 0.91% hits; Microphthalmia-associated transcription factor (Homo sapiens), O75030; AlphaScreen MITF homodimerization, bead proximity signal; inhibition, % at 2.6 µM; in the data active = inhibition above about 50%;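 note: 0% = vehicle wells with protein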
GPR151 ag: activators of human GPR151, primary screen, cell-based, PathHunter beta-arrestin, luminescence; PathHunter beta-arrestin GPR151 cells; 650,000 compounds, 1% hits; activation, % at 11.2 µM; AID 1508602, 2020; in the data active = activation above about 4.9%;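 note: 0% = median of compound wells and 100% = cells with positive control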
TEAD-YAP inh: TEAD-YAP interaction inhibition, primary screen, TEAD-YAP interaction inhibitor project, luminescence, HEK-TIYL cells. TEAD-Gal4/YAP UAS-luciferase luminescence. inhibition, % at 9.12 µM. 640,000 compounds, 1.4% hits. AID 1259422, 2018; in the data active = inhibition above about 32%;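 note: 0% = median of test compound wells and 100% = reference inhibitor wells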
FBW7 activator: FBW7 E3 ligase activators, primary screen, biochemical, AlphaScreen, human; AlphaScreen FBW7–phospho-cyclin E peptide binding, activator screen; F-box/WD repeat-containing protein 7 (Homo sapiens), Q969H0; 650,000 compounds, 0.13% hits; normalized activity (activation), % at 26.1 µM; AID 1259310, 2017; in the data active = normalized activity above about 1.9%;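 note: purified mutant Fbw7 with reduced substrate affinity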
GPR151 conf act: GPR151 activators, triplicate retest, confirmation, cell-based, PathHunter beta-arrestin, luminescence. shares compounds with GPR151 ag. 6,700 tested, under 10 active. activation, % at 11.2 µM. AID 1508609, 2020. GPR151 PathHunter beta-arrestin cells, 90 min; % of EA-reagent control over plate median;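 active = mean percent activation across replicates above the confirmation screen cutoff of 4.91%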
GPR119 ag: GPR119 activators in beta-arrestin cells, counter-screen for GPR151 activator project, cell-based, PathHunter beta-arrestin, luminescence, triplicate; 90 min; 0 = compound-well median, 100 = enzyme-acceptor control; activation, % at 11.2 µM; 6,700 compounds, 0.3% hits; shares compounds with GPR151 ag;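 active = mean percent activation in the counterscreen above 29.09%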;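 note: counterscreen on off-target GPR119 to flag nonselective hits from the GPR151 activator screen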
Target sequence (Q8TDV5 whole entry, looked up): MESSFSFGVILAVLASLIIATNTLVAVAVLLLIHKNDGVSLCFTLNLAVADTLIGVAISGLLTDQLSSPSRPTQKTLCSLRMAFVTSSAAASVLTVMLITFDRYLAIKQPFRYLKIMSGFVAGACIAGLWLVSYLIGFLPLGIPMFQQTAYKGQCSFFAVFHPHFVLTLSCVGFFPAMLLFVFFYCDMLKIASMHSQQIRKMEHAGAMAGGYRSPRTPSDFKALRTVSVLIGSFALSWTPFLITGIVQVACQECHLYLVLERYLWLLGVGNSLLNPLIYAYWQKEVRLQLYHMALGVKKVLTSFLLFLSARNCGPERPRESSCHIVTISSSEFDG
Numbers without * were called inactive; · = no result shown; ! = repeats disagree.

SMILES	MITF inh	GPR151 ag	TEAD-YAP inh	FBW7 activator	GPR151 conf act	GPR119 ag
COC(=O)c1cn(NC(=O)/C=C/c2ccc(Br)cc2)c(=O)c2ccccc12	2	7.8*	-5	0	0	-5
Cc1ccc(NC(=O)c2sc(N3CCOCC3)nc2-c2ccccc2)cc1	9	-2	-6	0	·	·
Cc1cc(NC(=O)c2cc(-c3ccccc3O)no2)nn1CC(=O)N1CCOCC1	6	5.6*	-8	0	1	5
COc1cc(C2C(C(=O)OC(C)(C)C)=C(C)NC3=C2C(=O)CC(C)(C)C3)ccc1O (configuration not stated)	1	5.4*	4	0	0	-3
C=CCNc1ncnc2c1cnn2-c1ccc(C)cc1C	8	0	-8	0	·	·
CN(C)c1cccc(Nc2ccnc3c(-c4ccsc4)cnn23)c1	-12	0	-3	0	·	·
CNc1nc(-c2ccc3c(c2)CCN3C(=O)C2CC2)c(C)s1	-3	1	5	0	·	·
Cc1ccc(-c2ccc(CN3CCN(C)C(CCO)C3)cc2)o1 (configuration not stated)	3	2	-15	0	·	·
Cc1ccc(OCC(=O)N/N=C\c2cccn2C)c([N+](=O)[O-])c1	18	5.3*	-3	0	-1	-10
COc1ccc(CCNC(=O)CSc2nc3ccccc3c3nc(-c4ccccc4)nn23)cc1OC	16	-2	8	1	·	·
CC1=C(C(=O)N2CCN(Cc3ccc4c(c3)OCO4)CC2)C2(CCC(C)CC2)OC1=O (configuration not stated)	11	6.5*	-2	0	0	-1
COc1ccc(/C=C(\C#N)C(=O)NCc2cccnc2)cc1OC	-2	6.0*	-9	0	0	7
CC1=NN(C(=O)c2ccccc2)C(O)(c2ccc([N+](=O)[O-])cc2)C1 (configuration not stated)	7	0	4	0	·	·
CCOC(=O)c1c(C)c(C(=O)Nc2ccc(C(=O)OC)cc2)c(C)n1CC	3	1	-4	0	·	·
CCCN(CCC)C(=O)CSc1nc2n[nH]c(C)c2c(=N)n1-c1cccc(C)c1	16	0	-20	0	·	·
Cc1ccc(O)c(NC(=O)c2cc3ncc(Br)cn3n2)c1	13	-1	-10	1	·	·
COc1ccc(CC(=O)Nc2cc(Oc3ccccc3C#N)ccn2)cc1	-12	3	3	0	·	·
O=C(OCCN1CCOCC1)c1cccc(Br)c1	-3	8.3*	-28	0	-1	-12
COc1ccc(CCNc2cc(N3CCCC3CO)ncn2)cc1 (configuration not stated)	4	14*	-49	1	0	-9
O=C(NCc1nc2ccccc2[nH]1)c1cccc(-c2ccccc2)n1	-3	7.1*	8	0	1	-3
Cc1sc2ncnc(NCCc3ccccc3)c2c1C	8	5.4*	9	0	1	19
CC1Cc2nc(SCC(=O)NCc3ccccc3)n(C)c(=O)c2S1 (configuration not stated)	11	6.4*	-3	1	1	5
COc1cccc(C(=O)NC(c2ccccc2)c2cc(Cl)c3cccnc3c2O)c1 (configuration not stated)	16	-1	10	0	·	·
C=CCNCCOCCOc1ccc(C(C)(C)C)cc1C	9	-1	0	0	·	·
O=S(=O)(c1ccc(-n2cnnn2)cc1)N(Cc1ccco1)Cc1ccccc1F	9	1	1	0	·	·
SMILES	MITF inh	GPR151 ag	TEAD-YAP inh	FBW7 activator	GPR151 conf act	GPR119 ag
CCOc1ccc(C(=O)NC(C)(C)C)cc1Cl	1	6.9*	10	0	-1	-13
COc1cc(/C=C2/NC(=O)N(Cc3ccc(F)cc3)C2=O)cc(Cl)c1OC	-4	5.2*	-13	1	0	0
COc1ccc(N2C(=O)NC(=O)/C(=C\c3ccc(Br)cc3)C2=O)cc1	7	0	5	0	·	·
CCN1CCC(NCCc2ccc(Cl)cc2Cl)CC1	13	0	4	0	·	·
O=C(CCCC(=O)N(CC(=O)NC1CCCCC1)CC1CCCO1)Nc1ccccn1 (configuration not stated)	-1	8.7*	0	0	1	8
O=C(CC1C(=O)NCCN1Cc1ccc2ccccc2c1)NC1CCCCCC1 (configuration not stated)	-2	9.5*	-2	0	-2	-19
CC(C)CC(=O)Nc1nn2c(-c3cccs3)nnc2s1	0	5.5*	-8	0	0	-6
O=C(NC(=S)Nc1ncccc1O)c1ccccc1Br	-4	7.6*	-85	0	0	-8
O=C(C1CCC1)N1CCOc2ccc(CN3CCN(c4ccccn4)CC3)cc2C1	-4	-2	3	0	·	·
CCOCCn1c(=NC(=O)C2CC2)sc2cc(S(C)(=O)=O)ccc21	3	8.7*	1	0	1	7
CCc1nc2sc(C(=O)c3ccc(C)cc3)c(N)c2cc1C	-4	1	-9	0	·	·
CCc1[nH]n2c(=O)c(Cl)c(C)nc2c1-c1cccs1	2	7.3*	8	0	0	7
Cc1cn2c(=O)c(C(=O)NOCc3cccc(C(F)(F)F)c3)cnc2s1	17	14*	-9	0	1	-3
CC(C)CCNC(=O)C1CC(=O)N(C2CCCCCC2)C1 (configuration not stated)	1	10*	0	0	0	2
N#CC1=C(NC(=O)c2ccc([N+](=O)[O-])cc2)CCC1	3	5.6*	9	0	-1	6
O=C(Nc1ccc(NC(=O)c2ccc(F)cc2)nc1)c1cccnc1	15	2	-5	0	·	·
Cc1c(NC(=O)C(C)N2C(=O)C3C4CCC(C4)C3C2=O)ccc(Br)c1Cl (configuration not stated)	14	13*	3	1	0	2
COc1cc(-c2cc(=O)c3cc(O)ccc3o2)cc(OC)c1OC	0	-1	-4	0	·	·
O=c1nc2s/c(=C/c3cccs3)c(=O)n2nc1Cc1ccc(F)cc1	8	5.0*	12	-2	0	-5
CCOC(=O)CSc1ccc(C(=O)N(CC)CC)cc1[N+](=O)[O-]	-5	6.8*	-1	0	0	-7
COC(CNc1cc(-c2ccccn2)nc(-c2ccccc2)n1)OC	-2	0	22	0	·	·
COc1ccccc1Cc1noc(-c2cc(Cl)ccc2OC)n1	7	6.3*	1	0	0	-3
